# Data from PubChem BioAssay (NCATS).
# A number with no mark means an inactive call. Inconclusive results are not listed. Active and inactive are the calls of the source. Unless noted, calls come from the whole dose curve; as a rule, active = well fitted curve in either direction with a large enough effect (not every such curve was filed as active); inconclusive = small, poorly fitted or top-dose-only effect, or another doubt; inactive = flat fitted curve, though single readings scatter.
# Experiments:
# [1] = target: Lysosomal acid glucosylceramidase (Homo sapiens) (UniProt P04062); experiment: Glucocerebrosidase-p2 (AID 348; in the data active = potency below about 10 µM; note: potency is the fitted concentration of half-maximal effect); details: purified GBA, blue fluorogenic substrate, 40 min
# Method in brief: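 Compounds titrated from 0.6 nM upwards against 0.2 nM enzyme in pH 5.9 citric acid/KH2PO4, taurocholate, tween-20; blue fluorogenic substrate 80 uM, 40 min room temperature, stopped and read Ex 365/Em 440 for AC50.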
# [2] = AP1 Signaling Pathway (AID 357); details: ME-180 AP-1-bla reporter, EGF-induced, beta-lactamase ratio, 5 h; at 7.69 µM (top of the series) unless noted;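 note: ME-180 reporter cells stimulated with EGF at its EC50 level; % is set by controls: 0 for no effect and ±100 for the full control effect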
# Method in brief: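 In this screen, ME-180 cells in Opti-MEM with 0.5% dialyzed FBS received EC50 EGF and compound titrations for 5 h. AP-1 reporter beta-lactamase was detected via CCF4 ratio, giving AC50 for positive and negative modulators.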
# [3] = target: Cytochrome P450 1A2 (Homo sapiens) (UniProt P05177); experiment: p450-cyp1a2 (AID 410; calls by dose curve; note: potency is the fitted concentration of half-maximal effect;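 for activity change, negative = inhibition: -100% = full effect of reference inhibitor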); details: recombinant CYP1A2, luciferin-ME demethylation, luminescence; series mostly up to 11.4 µM
# Method in brief: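 Human CYP1A2 (20nM) demethylated Luciferin-ME at its Km (100uM) in 100mM KPO4. After 10 min compound preincubation, NADPH regeneration ran the reaction 60 min at room temperature. Luciferin was read by luminescence, normalized to 57 uM furafylline.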
# [4] = Stat Signaling Pathway (AID 446); details: ME-180 SIE beta-lactamase reporter, IL-6 stimulated, 5 h; at 7.69 µM (top of the series) unless noted;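 note: ME-180 cervical cancer cells given 40 pM IL-6 alongside compound; SIE-controlled beta-lactamase reporter measured as 460/530 nm FRET emission ratio; % is set by controls: 0 for no effect and ±100 for the full control effect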
# Method in brief: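 Screening format detects activators and inhibitors alike: ME-180 SIE-bla cells stimulated at 40 pM IL-6 for 5 hrs with compound, then dual-emission beta-lactamase read at 405 nm excitation.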
# [5] = target: Glucocorticoid receptor (Homo sapiens) (UniProt P04150); experiment: GR-GFP Redistribution (AID 450;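 active = compounds whose dose series gives a full or clear partial fitted curve of increased nuclear translocation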; note: potency is the fitted concentration of half-maximal effect); details: U2OS GR-GFP nuclear translocation, laser cytometry, 2 h
# [6] = target: Glucocorticoid receptor (Homo sapiens) (UniProt P04150); experiment: GR-EFC Redistribution (AID 451; calls by dose curve; note: potency is the fitted concentration of half-maximal effect); details: CHO-K1 GR-EFC translocation, beta-gal luminescence, 2 h
# Method in brief: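 CHO-K1 cells expressing nuclear EA and GR-ED fragments of b-gal; compounds titrated up to 46 uM final, 2 h at 37 C. GR nuclear translocation read as complemented b-gal luminescence after 1 h RT detection.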
# [7] = target: Mitogen-activated protein kinase 10 (Mus musculus) (UniProt Q61831); experiment: JNK3 AlphaScreen Assay (AID 530); details: JNK3 lysate, c-Jun phosphorylation; series mostly up to 11.4 µM;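 note: kinase came from lysate of stimulated human HepG2 cells; signal reports phosphorylation of biotinylated GST-cJun 1-79 at Ser73 with 10 µM ATP; % is set by controls: 0 for no effect and ±100 for the full control effect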
# Method in brief: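 qHTS format: compounds tested as titrations against IL-1beta/TNF-alpha-activated HepG2 lysate JNK3 with biotin-GST-cJun substrate and 10 uM ATP at room temperature. Loss of anti-phospho-cJun AlphaScreen signal indicates inhibition.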
# [8] = target: 3',5'-cyclic-AMP phosphodiesterase 4B (Homo sapiens) (UniProt Q07343); experiment: qHTS Assay for Inhibitors of PDE-IV (AID 607; active = well fitted activation curve with a large enough effect in the main read-out, with a control signal flat, not every such curve was filed as active; note: % of control where 0% means no effect); details: HEK293 ACTOne CNG channel cells, membrane potential fluorescence; series mostly up to 22.9 µM
# Method in brief: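 The readout is membrane depolarisation from a cAMP-sensing CNG channel, detected with a potential dye at ex 535/em 590. Cells were HEK293-derived (endogenous PDE-IV) at 1000 cells/well, titrated up to 22.9 uM final.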
# [9] = target: Cytochrome P450 2D6 (Homo sapiens) (UniProt P10635); experiment: qHTS Assay for Inhibitors and Substrates of Cytochrome P450 2D6 (AID 891; active = well fitted curve in the direction sought with a large enough effect; an effect the other way counts as inactive or inconclusive; note: nearly all actives have a fitted effect of over 60% in size; note: potency is the fitted concentration of half-maximal effect); details: recombinant CYP2D6, luciferin-ME EGE luminescence; series mostly up to 11.4 µM
# Method in brief: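 Human CYP2D6 (5 nM) with 30 uM Luciferin-ME EGE (at Km) in 100 mM KPO4, compound preincubated 10 min, then NADPH regeneration system for 60 min at room temperature. Luciferin read by luminescence; normalized to 1.43 uM quinidine.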
# [10] = target: Cytochrome P450 3A4 (Homo sapiens) (UniProt P08684); experiment: qHTS Assay for Activators of Cytochrome P450 3A4 (AID 885; active = well fitted curve in the direction sought with a large enough effect; an effect the other way counts as inactive or inconclusive; note: nearly all actives have a fitted effect of over 65% in size); details: recombinant CYP3A4, Luciferin-PPXE luminescence, 60 min; series mostly up to 11.4 µM
# Method in brief: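 Steps: enzyme/substrate mix dispensed; compound added, 10 min RT; NADPH regeneration solution added, 60 min RT; luciferin detection buffer stops reaction; 20 min later luminescence measured.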
# [11] = target: Cytochrome P450 2C19 (Homo sapiens) (UniProt P33261); experiment: qHTS Assay for Inhibitors and Substrates of Cytochrome P450 2C19 (AID 899; active = well fitted curve in the direction sought with a large enough effect; an effect the other way counts as inactive or inconclusive; note: nearly all actives have a fitted effect of over 60% in size; note: potency is the fitted concentration of half-maximal effect; for activity, negative = inhibition: % is set by controls: 0 for no effect and ±100 for the full control effect); details: recombinant CYP2C19, luciferin-H EGE luminescence; series mostly up to 11.4 µM
# Method in brief: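 Signal comes from luciferase acting on luciferin released by CYP2C19-mediated hydroxylation of Luciferin-H EGE, 10uM (KM). Assay mix: 5nM enzyme, 50mM KPO4; 60 min at 37C with NADPH regeneration. Data normalized against 57uM ketoconazole.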
# [12] = target: Cytochrome P450 2C9 (Homo sapiens) (UniProt P11712); experiment: qHTS Assay for Inhibitors and Substrates of Cytochrome P450 2C9 (AID 883; active = well fitted curve in the direction sought with a large enough effect; an effect the other way counts as inactive or inconclusive; note: % is set by controls: 0 for no effect and ±100 for the full control effect; nearly all actives have a fitted effect of over 60% in size); details: recombinant CYP2C9, luciferin-H luminescence, 60 min; series mostly up to 11.4 µM
# Method in brief: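 Signal: luciferase luminescence reporting luciferin produced by CYP2C9. Conditions: 10nM enzyme, Luciferin-H 100uM at KM, 25mM KPO4, 37C, 60 min NADPH-driven reaction. Reference: 57uM sulphaphenazole as 100% inhibition.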
# [13] = target: Cytochrome P450 3A4 (Homo sapiens) (UniProt P08684); experiment: qHTS Assay for Inhibitors and Substrates of Cytochrome P450 3A4 (AID 884; active = well fitted curve in the direction sought with a large enough effect; an effect the other way counts as inactive or inconclusive; note: potency is the fitted concentration of half-maximal effect; nearly all actives have a fitted effect of over 50% in size); details: recombinant CYP3A4, Luciferin-PPXE luminescence; series mostly up to 57.1 µM
# Method in brief: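 20 nM human CYP3A4 with 25 uM Luciferin-PPXE (at KM) in 200 mM KPO4, preincubated 10 min with compound; NADPH regeneration started a 60 min RT reaction. Luciferin detected by luminescence, normalized to 57 uM ketoconazole as full inhibition.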
# Cytochrome P450 2C19 (Homo sapiens), sequence (P33261 whole entry, looked up): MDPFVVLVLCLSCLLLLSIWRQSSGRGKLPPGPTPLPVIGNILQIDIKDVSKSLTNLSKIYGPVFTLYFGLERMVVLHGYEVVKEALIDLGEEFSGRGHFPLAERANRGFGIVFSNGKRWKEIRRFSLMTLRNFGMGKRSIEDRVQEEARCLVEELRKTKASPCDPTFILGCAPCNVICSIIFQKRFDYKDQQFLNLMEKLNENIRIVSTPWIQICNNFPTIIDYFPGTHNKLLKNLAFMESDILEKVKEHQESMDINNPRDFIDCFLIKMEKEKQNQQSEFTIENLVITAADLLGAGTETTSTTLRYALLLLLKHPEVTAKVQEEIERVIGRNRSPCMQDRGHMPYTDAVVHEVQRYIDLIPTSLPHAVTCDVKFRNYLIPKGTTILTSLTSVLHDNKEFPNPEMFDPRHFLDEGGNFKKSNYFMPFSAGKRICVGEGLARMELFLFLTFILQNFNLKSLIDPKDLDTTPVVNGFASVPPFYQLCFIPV
# Cytochrome P450 3A4 (Homo sapiens), sequence (P08684 whole entry, looked up): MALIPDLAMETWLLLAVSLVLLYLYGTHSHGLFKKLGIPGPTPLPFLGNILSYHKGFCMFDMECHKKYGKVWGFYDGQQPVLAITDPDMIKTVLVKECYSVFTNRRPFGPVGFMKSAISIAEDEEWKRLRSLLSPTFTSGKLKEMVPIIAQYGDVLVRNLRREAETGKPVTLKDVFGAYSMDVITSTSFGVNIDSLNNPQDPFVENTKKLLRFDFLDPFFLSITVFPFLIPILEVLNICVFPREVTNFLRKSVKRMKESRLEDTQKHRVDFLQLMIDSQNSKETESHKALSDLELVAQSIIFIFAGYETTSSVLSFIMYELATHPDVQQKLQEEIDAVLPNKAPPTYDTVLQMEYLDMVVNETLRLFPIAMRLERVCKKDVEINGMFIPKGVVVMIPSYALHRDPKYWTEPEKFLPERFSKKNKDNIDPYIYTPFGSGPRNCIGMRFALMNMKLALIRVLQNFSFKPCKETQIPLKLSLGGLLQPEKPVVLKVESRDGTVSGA
# Glucocorticoid receptor (Homo sapiens), sequence (P04150 whole entry, looked up, the tested form may be a part): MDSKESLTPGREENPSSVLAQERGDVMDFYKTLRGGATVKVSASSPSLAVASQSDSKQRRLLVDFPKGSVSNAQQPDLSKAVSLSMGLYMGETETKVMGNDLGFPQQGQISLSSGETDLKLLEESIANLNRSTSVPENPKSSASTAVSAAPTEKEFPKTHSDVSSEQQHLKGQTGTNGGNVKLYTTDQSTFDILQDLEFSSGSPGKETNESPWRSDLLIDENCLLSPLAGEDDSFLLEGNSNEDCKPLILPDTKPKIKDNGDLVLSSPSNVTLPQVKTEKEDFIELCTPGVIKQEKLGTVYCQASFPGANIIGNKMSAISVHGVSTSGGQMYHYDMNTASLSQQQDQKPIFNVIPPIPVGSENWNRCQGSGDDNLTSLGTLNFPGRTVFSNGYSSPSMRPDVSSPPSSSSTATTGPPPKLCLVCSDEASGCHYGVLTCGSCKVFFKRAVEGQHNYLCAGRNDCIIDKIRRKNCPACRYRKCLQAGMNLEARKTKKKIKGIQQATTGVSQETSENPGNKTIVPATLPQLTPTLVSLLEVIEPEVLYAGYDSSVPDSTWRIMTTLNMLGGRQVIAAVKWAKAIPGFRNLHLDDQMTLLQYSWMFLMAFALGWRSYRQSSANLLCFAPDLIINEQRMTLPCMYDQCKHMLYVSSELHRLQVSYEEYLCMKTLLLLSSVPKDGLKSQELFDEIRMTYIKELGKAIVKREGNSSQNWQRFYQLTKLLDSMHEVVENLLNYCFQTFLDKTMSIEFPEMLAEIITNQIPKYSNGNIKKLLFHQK
# Cytochrome P450 2D6 (Homo sapiens), sequence (P10635 whole entry, looked up): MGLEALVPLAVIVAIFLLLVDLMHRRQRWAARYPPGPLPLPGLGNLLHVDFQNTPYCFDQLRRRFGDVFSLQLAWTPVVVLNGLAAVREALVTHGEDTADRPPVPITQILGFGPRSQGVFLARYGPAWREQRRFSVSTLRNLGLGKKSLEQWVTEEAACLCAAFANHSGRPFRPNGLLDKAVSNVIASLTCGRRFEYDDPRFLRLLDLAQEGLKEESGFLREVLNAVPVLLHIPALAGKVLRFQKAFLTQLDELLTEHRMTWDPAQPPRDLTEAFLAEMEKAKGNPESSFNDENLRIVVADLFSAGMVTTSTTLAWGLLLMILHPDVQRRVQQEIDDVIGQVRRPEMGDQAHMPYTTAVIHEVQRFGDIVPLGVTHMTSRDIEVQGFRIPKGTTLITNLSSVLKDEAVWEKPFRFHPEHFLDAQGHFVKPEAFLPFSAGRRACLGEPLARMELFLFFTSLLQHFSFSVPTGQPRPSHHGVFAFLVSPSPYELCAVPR
# 3',5'-cyclic-AMP phosphodiesterase 4B (Homo sapiens), sequence (Q07343 whole entry, looked up): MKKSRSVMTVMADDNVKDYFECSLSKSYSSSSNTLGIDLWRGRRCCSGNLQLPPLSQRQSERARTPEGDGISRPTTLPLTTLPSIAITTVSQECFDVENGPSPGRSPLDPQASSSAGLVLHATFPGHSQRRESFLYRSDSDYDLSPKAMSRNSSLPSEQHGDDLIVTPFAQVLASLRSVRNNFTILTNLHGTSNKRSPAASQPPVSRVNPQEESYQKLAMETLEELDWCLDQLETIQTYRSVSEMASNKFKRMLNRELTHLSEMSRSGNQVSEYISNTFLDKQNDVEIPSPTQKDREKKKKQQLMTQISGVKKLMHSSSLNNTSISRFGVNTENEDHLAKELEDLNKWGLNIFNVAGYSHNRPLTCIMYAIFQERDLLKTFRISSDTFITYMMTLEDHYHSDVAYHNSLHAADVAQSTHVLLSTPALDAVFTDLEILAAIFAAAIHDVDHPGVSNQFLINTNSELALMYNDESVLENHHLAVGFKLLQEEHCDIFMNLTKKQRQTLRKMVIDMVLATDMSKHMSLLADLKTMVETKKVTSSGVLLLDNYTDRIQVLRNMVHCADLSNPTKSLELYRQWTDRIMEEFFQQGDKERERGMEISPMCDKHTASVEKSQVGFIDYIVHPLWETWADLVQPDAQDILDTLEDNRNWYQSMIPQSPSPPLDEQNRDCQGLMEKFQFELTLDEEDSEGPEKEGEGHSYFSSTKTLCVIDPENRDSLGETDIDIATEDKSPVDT
# Lysosomal acid glucosylceramidase (Homo sapiens), sequence (P04062 whole entry, looked up): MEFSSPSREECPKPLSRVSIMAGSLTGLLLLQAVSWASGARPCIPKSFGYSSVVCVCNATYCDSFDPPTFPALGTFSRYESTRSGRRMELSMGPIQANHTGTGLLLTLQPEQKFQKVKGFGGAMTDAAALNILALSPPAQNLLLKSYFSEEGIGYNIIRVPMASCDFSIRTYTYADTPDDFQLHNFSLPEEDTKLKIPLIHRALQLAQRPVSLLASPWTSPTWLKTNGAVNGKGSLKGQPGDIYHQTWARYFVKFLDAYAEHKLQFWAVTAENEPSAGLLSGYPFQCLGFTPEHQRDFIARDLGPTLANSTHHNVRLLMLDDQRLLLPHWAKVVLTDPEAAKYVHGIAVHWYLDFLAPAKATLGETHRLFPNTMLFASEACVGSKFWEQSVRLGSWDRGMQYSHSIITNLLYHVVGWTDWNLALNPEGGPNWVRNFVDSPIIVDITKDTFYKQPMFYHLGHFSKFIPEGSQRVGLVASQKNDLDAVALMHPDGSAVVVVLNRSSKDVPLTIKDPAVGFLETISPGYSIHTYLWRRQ
# Cytochrome P450 1A2 (Homo sapiens), sequence (P05177 whole entry, looked up): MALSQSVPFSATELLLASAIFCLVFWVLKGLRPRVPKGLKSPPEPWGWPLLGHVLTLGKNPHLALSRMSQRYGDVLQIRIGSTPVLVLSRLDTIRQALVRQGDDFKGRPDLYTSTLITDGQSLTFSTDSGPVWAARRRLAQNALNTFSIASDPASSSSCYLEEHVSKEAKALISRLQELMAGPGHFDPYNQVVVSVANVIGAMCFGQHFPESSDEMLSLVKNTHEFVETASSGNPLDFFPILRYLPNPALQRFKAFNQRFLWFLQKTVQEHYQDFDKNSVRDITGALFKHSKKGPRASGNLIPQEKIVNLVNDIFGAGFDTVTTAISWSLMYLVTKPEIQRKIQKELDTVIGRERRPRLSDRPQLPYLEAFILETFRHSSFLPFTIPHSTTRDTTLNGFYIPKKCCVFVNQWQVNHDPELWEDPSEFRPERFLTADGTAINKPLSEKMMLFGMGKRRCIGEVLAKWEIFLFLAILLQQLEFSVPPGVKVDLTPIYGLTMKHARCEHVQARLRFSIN
# Cytochrome P450 2C9 (Homo sapiens), sequence (P11712 whole entry, looked up): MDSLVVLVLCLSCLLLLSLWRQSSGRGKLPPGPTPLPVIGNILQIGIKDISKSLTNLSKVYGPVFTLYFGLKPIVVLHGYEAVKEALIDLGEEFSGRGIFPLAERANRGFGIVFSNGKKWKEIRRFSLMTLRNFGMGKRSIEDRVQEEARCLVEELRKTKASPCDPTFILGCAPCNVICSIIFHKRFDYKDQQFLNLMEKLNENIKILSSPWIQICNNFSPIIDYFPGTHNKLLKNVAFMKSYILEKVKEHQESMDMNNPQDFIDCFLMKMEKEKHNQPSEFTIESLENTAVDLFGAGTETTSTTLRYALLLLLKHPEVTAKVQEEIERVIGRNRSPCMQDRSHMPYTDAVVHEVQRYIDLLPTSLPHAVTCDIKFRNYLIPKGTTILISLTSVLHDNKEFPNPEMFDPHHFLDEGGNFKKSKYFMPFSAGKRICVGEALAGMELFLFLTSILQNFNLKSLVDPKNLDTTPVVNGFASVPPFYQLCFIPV
SMILES,Potency [1] [µM],"activity change, negative = inhibition [2] [%]","activity change, negative = inhibition [3]","activity, negative = inhibition [4] [%]",Potency [5] [µM],Potency [6] [µM],Potency [7],Potency [8],Potency [9],Potency [3],Potency [10],Potency [11],Potency [12],Potency [13]
Clc1ccc2c(c1)N(CCCN1CCCC13CCCCC3)c1ccccc1S2,> 11.4,19,-6.2% [at 2.29 µM],11.1,> 46,> 9.22,inactive,inactive,0.0079 µM (active),,,,,
COCCn1c(=O)c(-c2cc(F)cc(F)c2)nc2cnc(OC)nc21,> 11.4,-11.6,,-2.4,> 9.22,> 46,inactive,inactive,,3.98 µM (active),inactive,,,
Clc1ccc(-c2nnc(-c3cccc4ccccc34)o2)cc1Cl,> 11.4,-2.21,,10.3,> 46,> 9.22,inactive,inactive,,2 µM (active),,inactive,,
CC1(C)N=C(N)N=C(N)N1c1cccc(CSc2ccccc2)c1,> 11.4,-4.06,-17.2% [at 2.29 µM],2.13,> 46,> 9.22,inactive,inactive,0.251 µM (active),,,,,
Cc1ccc2nc(N/N=C\c3cccc(C)n3)cc(C)c2c1,> 11.4,-4.58,,7.26,> 46,> 9.22,inactive,inactive,3.16 µM (active),0.631 µM (active),inactive,,,
O=C(O)CCCc1ccc2ccc3ccccc3c2c1,> 11.4,-11.1,,-2.84,> 46,> 9.22,inactive,inactive,inactive,2 µM (active),,inactive,,
Cc1ccc(S(=O)(=O)Nc2ccccc2C=O)cc1,> 11.4,-0.783,,24,> 46,> 9.22,inactive,inactive,,inactive,,5.01 µM (active),inactive,
Cc1ccc(C(=N)c2ccccc2Cc2cccc3ccccc23)c2ccccc12,> 11.4,-3.34,,13.8,> 46,> 9.22,inactive,inactive,,1 µM (active),inactive,1.26 µM (active),,3.98 µM (active)
c1ccc(/C(=N/Nc2nc3ccccc3s2)c2ccccn2)cc1,> 11.4,-20.5,,-1.49,> 46,> 9.22,inactive,inactive,,3.16 µM (active),inactive,,,
Cc1cc2ccccc2c[n+]1CC(O)C[n+]1cc2ccccc2cc1C,> 11.4,-5.85,,4.97,> 46,> 9.22,inactive,inactive,0.0251 µM (active),inactive,,,,
Oc1ccccc1C(Sc1nc2ccccc2s1)Sc1nc2ccccc2s1,> 11.4,10.8,,-11.5,> 46,> 9.22,inactive,inactive,,1.26 µM (active),,3.16 µM (active),,
Cc1ccc2ccccc2c1CSc1nc(N)nc2c1ncn2CC(C)C,> 11.4,-11.7,-20.8% [at 2.29 µM],-19.8,> 46,> 9.22,inactive,inactive,3.98 µM (active),,,3.98 µM (active),,
CN(C)C[C@H]1CCC2=C(C1=O)C(c1ccc(Cl)c(Cl)c1)C1=C(CC[C@H](CN(C)C)C1=O)O2,> 11.4,0.767,-2% [at 2.29 µM],13.6,> 46,> 9.22,inactive,inactive,,,inactive,,,0.398 µM (active)
CC(C)(C)NCC[C@@H](O)c1cc(C(F)(F)F)nc2c(C(F)(F)F)cccc12,> 11.4,9.95,-9.9% [at 2.29 µM],-4.67,> 46,> 9.22,inactive,inactive,0.316 µM (active),,,,,
O[C@H](CNc1ccccn1)c1ccccc1,> 11.4,1.58,,4.88,> 46,> 9.22,inactive,inactive,1.58 µM (active),inactive,,,,
